# hgDAF12 agonist = activates the H. glycines DAF-12 receptor ligand-binding domain; HEK293 GAL4-hgDAF12 UAS-luciferase reporter, agonist luminescence; normalized to butyrate control; activation, % at 6.8 µM; AID 687014; actives 1.8% (n = 370,000);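 active = activation above a cutoff set at the mean of all screened compounds plus 3 SD, cut at about 10% in these data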
# ssDAF12 agonist = S. stercoralis DAF-12 activation, primary screen; HEK293 ssDAF-12/GRIP1 lit1-tk-luc reporter, luminescence; % of 3 µM dafachronic acid response; activation, % at 6.8 µM; actives 1% (n = 370,000); AID 652126;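 active = activation above the mean over all tested compounds plus 3 SD, cut at about 0.9% in these data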
# hcDAF12 agonist = activators of H. contortus DAF-12 nuclear receptor; activation, % at 6.8 µM; HEK293 hcDAF-12 lit1-tk-luc reporter, luminescence; 0% DMSO, 100% Δ7-dafachronic acid; actives 1.4% (n = 370,000);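 active = activation above the mean of all tested compounds plus 3 SD, cut at about 5.5% in these data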
# DAX1 inh-1 = NR0B1 (DAX1) inhibition; P51843; HEK293 Gal4-DAX1 luciferase reporter, luminescence; inhibition, % at 6.75 µM; actives 0.99% (n = 340,000);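 active = inhibition above the mean over all tested compounds plus 3 SD, cut at about 4.2% in these data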;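 note: inhibition shows as a rise in luminescence from relieved DAX1 repression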
# DAX1 inh-2 = inhibitors of DAX1 repression of SF-1 activated StAR promoter. HEK293T StAR-luciferase reporter, SF-1/DAX-1 repression relief. inhibition, % at 6.8 µM. actives 1.1% (n = 370,000);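 active = inhibition above the mean over all tested compounds plus 3 SD, cut at about 3.6% in these data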;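 note: higher inhibition means more luminescence from relief of DAX-1 repression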
# AHR activator = activators of human aryl hydrocarbon receptor. AID 2796. activation, % at 5 µM. actives 2.5% (n = 320,000). AHR-responsive luciferase reporter cells, luminescence; in the data active = activation above about 47%
# Target sequence (P35869 whole entry, looked up): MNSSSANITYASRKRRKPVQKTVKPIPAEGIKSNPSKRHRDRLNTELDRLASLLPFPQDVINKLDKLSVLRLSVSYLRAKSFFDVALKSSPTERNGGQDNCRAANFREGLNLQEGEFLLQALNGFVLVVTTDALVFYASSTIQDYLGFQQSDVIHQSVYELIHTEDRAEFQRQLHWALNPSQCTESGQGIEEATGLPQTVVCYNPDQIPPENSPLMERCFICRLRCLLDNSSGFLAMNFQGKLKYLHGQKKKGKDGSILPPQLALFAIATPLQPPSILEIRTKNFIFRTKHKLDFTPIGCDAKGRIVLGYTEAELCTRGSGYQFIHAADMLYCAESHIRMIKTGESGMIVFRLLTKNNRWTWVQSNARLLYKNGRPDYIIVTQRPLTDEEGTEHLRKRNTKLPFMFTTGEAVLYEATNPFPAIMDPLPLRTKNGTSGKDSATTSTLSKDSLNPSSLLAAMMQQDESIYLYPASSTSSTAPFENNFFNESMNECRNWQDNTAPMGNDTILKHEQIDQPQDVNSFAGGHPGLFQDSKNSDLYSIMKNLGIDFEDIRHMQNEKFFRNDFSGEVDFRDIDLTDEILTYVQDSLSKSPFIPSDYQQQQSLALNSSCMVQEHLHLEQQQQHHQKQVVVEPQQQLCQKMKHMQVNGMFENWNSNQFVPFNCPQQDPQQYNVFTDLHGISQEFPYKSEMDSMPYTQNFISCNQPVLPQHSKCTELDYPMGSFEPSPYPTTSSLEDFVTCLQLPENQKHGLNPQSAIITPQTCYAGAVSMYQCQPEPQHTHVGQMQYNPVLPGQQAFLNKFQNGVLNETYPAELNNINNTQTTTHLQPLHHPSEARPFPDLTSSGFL
# Numbers stand for hits; n = inactive; x = not tested or not shown. The list is not random: actives were taken first. Their share in the collection is about 5.7%.
SMILES,hgDAF12 agonist,ssDAF12 agonist,hcDAF12 agonist,DAX1 inh-1,DAX1 inh-2,AHR activator
CC(C)Sc1ccc(C(=O)Nc2ccc(F)cc2F)cn1,12,n,n,n,n,n
Cc1ccc(N=Nc2c(C)[nH][nH]c2=O)c(C)c1,n,n,n,n,n,47.7
CCn1c(C)nc2cc(C(=O)NNC(=S)Nc3ccc(F)cc3)ccc21,n,n,n,n,3.7,n
Cc1cc(NC(=O)c2cccs2)ncc1NC(=O)C(C)C,11,n,n,n,n,n
Cc1ccn(CCC(=O)N2CCc3ccccc32)n1,n,n,n,n,4.1,n
CCCCc1nc2cc(C(=O)NC(C)c3cnn(C)c3)ccc2o1 (configuration not stated),n,n,n,n,3.8,n
O=S(=O)(c1ccc(Cl)cc1)N1CCN(CCc2ccccc2)CC1,n,n,n,n,n,n
COc1ccc(S(=O)(=O)N2CCN(CC(=O)c3c(N)n(C)c(=O)n(C)c3=O)CC2)cc1OC,n,n,n,5.2,n,x
CCCc1c(C(=O)Nc2cc(C)on2)cnn1-c1ccccc1,n,n,n,n,n,n
O=C(CN1CCN(S(=O)(=O)N2CCCCC2)CC1)Nc1cc(Cl)ccc1Cl,n,n,n,n,n,n
O=C(Nc1ccc(Cl)c(S(=O)(=O)N2CCOCC2)c1)c1ccc(Cl)nc1,n,n,n,n,n,x
Cc1nc2nc(C)c(NS(=O)(=O)c3ccc(C4CCCCC4)cc3)c(=O)n2[nH]1,n,n,n,n,n,n
O=C(Cc1ccccc1F)Nc1ccc(S(=O)(=O)N2CCCCC2)cc1,n,n,n,n,n,n
Cn1cc(/C=N/NC(=O)c2cccc([N+](=O)[O-])c2)c2ccccc21,n,n,n,n,n,68.8
Cn1c2ccccc2c2nnc(SCCN3CCOCC3)nc21,n,n,6.3,n,n,x
Cc1ccccc1NC(=O)c1ccc2c(c1)N(C)CCS2,11.9,n,n,n,3.6,n
N=C1C(c2nc(-c3ccc(Br)cc3)cs2)=C(O)CN1NC(=O)c1ccc([N+](=O)[O-])cc1,n,n,n,n,n,n
COCC1CCN(C(=O)c2cc(COc3cc(C)c(Cl)c(C)c3)on2)C1 (configuration not stated),n,n,6.3,n,n,n
O=C(CN1CCCCC1)Nc1scc2c1c(=O)oc1ccccc12,n,n,n,n,n,n
CCc1cccc(NC(=O)Cn2c3[n+](c4ccc(C(F)(F)F)cc42)CCCCC3)c1,n,n,n,n,n,n
O=C(COc1ccc2c3c(c(=O)oc2c1)CCCC3)N1CCN(c2ccc(F)cc2)CC1,n,n,n,n,n,n
COCCn1c(SCC(=O)Nc2ccccc2C)nc2c(oc3ccccc32)c1=O,n,n,n,n,n,n
Cc1ccc2nc(-c3ccc(Cl)cc3)c(Cc3cccc(F)c3)n2c1,n,n,n,x,n,x
COc1ccc(/C(N)=N/OC(=O)c2cccc([N+](=O)[O-])c2C)cc1,n,n,n,n,n,54
O=C1C[C@@H]2CCN3C(=O)CCC[C@@H]([C@H]23)[C@@H]1Cc1ccccc1,n,n,n,n,3.9,x
SMILES,hgDAF12 agonist,ssDAF12 agonist,hcDAF12 agonist,DAX1 inh-1,DAX1 inh-2,AHR activator
CCOC(=O)Cc1c(C)nc2c(-c3ccc(Cl)cc3)cnn2c1C,n,n,n,n,n,65.2
Oc1ccccc1-c1nnc(SCCN2CCOCC2)n1Cc1ccccc1,n,1.1,6.9,n,n,n
Cc1ccccc1N(CC(=O)NC1CCCCC1)C(=O)CCCC(=O)Nc1ccccn1,n,n,n,5.0,n,n
COc1ccc(-c2ccc(/C=C3/C(=N)N4C=CSC4=NC3=O)o2)c([N+](=O)[O-])c1,n,n,n,n,n,49
COc1cccc(/C=C(/C#N)c2nc3ccccc3[nH]2)c1OC(C)C(=O)O (configuration not stated),n,1.0,n,7.0,n,n
CCn1c(SCC(=O)Nc2ccccc2C)nc2nc3c(cc2c1=O)COC(C)(C)C3,n,n,n,5.5,n,n
C/C(=C\C(=O)Nc1nccs1)c1ccccc1,11.7,n,n,n,n,n
O=C(Oc1ccc2c(c1)OCO2)c1cc2c(s1)CCC2,n,n,n,n,n,n
COc1ccccc1/C=C/C(=O)NC(=S)N1CCN(C)CC1,n,n,n,n,3.9,x
COc1ccc(CCn2c(-c3ccccc3)nc3c(c(=O)c4ccccc4n3C)c2=O)cc1,n,n,5.8,x,n,n
CC(C)(C)OC(=O)N/N=C\c1ccc(OC(=O)c2ccco2)cc1,11,n,6.2,n,n,n
COc1ccc(S(=O)(=O)N2CCN(C(=O)c3ccc(=O)[nH]n3)CC2)cc1OC,n,n,n,7.5,n,x
Nc1c(C(=O)Nc2ccc(F)cc2)sc(=S)n1-c1ccccc1F,n,n,n,n,n,n
COc1ccc(CCNC(=O)c2ccc(SC)cc2OC)cc1,n,n,n,n,n,n
CCOc1ccc(NC(=O)Cn2cc(C(C)=O)c3ccccc32)cc1,n,n,n,n,n,n
COc1ccccc1NC(=O)c1ccc2c(c1)N(CC#N)C(=O)C(C)(C)O2,n,n,n,n,n,62
COc1ccc([N+](=O)[O-])cc1NC(=O)CSCc1ccc(Br)cc1,n,1.0,n,n,n,n
Oc1ccc2ccccc2c1N=Nc1ccccn1,n,n,n,n,n,74
Cc1[nH]c2ccc(F)cc2c1CCN1C(=O)OC(C)(C)C1(C)O (configuration not stated),n,n,n,7.3,n,n
COc1ccccc1CNc1nc(NCCOc2ccccc2)c2sccc2n1,n,n,n,x,n,x
CN1CCc2c(sc(/N=C/c3cccs3)c2C(N)=O)C1,x,x,x,n,x,69.6
O=C(COC(=O)c1ncc(Cl)c(Cl)c1Cl)Nc1ccc(Cl)cn1,n,n,n,n,n,66
Brc1ccc(-c2noc(COc3ccc4c(c3)CCC4)n2)o1,n,n,n,n,n,n
Fc1ccc(Nc2nc(-c3ccncc3)nc3ccccc23)cc1,n,n,n,n,n,52
N#Cc1ccccc1OCC(=O)Nc1cccc(S(=O)(=O)N2CCCC2)c1,n,n,n,n,n,n
SMILES,hgDAF12 agonist,ssDAF12 agonist,hcDAF12 agonist,DAX1 inh-1,DAX1 inh-2,AHR activator
O=[N+]([O-])c1c(NCc2ccco2)ncnc1NCc1ccco1,n,n,n,n,n,x
O=C(O)C1=C[C@@H](c2ccc(C(F)(F)F)cc2)C[C@@H](OCCCCO)O1,n,n,n,n,n,n
O=C(COC(=O)c1ccc(Cl)c(S(=O)(=O)N2CCCCCC2)c1)NCc1ccccc1,n,n,n,n,n,x
O=C(Nc1ccc2cn[nH]c2c1)c1ccc(Cl)c(S(=O)(=O)N2CCOCC2)c1,n,n,6.5,n,n,n
Cc1cc(-c2c(C)[nH]n(-c3ccccc3)c2=O)n[nH]1,n,n,5.8,n,n,n
CCN(CC)c1ccc(NC(=S)NC(=O)c2cccs2)cc1,11,n,n,n,n,n
COc1ccc(CN=C2NN=C(c3ccc(Cl)cc3)CS2)cc1,n,n,n,n,n,n
CCn1c(SCC(=O)c2c(N)n(C3CC3)c(=O)[nH]c2=O)nnc1-c1ccccc1OC,n,n,n,n,n,n
CCN(CC)c1ccc(C(=O)OCC(=O)Nc2sccc2C#N)cc1,10.7,n,n,n,n,n
